Most compounds without a hit are left out; they make up all but 1.1% or so of the library.
MOR-DOR inv ag-1 = inverse agonists of MOR-DOR heterodimerization, primary screen, cell-based, luminescence; inhibition, % at 9.3 µM; Mu-type opioid receptor (Homo sapiens) + Delta-type opioid receptor (Homo sapiens), …; 340,000 compounds, 0.21% hits; cell-based MOR-DOR heterodimer luminescence, inverse agonism; in the data active = inhibition above about 22%, passing the limit was not always enough
Target sequence (P35372 whole entry, looked up): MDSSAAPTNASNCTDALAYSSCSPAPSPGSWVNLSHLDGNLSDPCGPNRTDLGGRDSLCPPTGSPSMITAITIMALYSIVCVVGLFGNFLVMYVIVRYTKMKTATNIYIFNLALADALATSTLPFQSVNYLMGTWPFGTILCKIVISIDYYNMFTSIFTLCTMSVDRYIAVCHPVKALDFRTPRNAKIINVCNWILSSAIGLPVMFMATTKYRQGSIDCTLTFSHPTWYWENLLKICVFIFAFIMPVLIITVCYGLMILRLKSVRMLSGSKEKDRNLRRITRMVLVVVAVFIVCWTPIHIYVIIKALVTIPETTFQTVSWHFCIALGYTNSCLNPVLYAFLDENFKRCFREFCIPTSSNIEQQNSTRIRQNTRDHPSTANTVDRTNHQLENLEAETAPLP
Target sequence (P41143 whole entry, looked up): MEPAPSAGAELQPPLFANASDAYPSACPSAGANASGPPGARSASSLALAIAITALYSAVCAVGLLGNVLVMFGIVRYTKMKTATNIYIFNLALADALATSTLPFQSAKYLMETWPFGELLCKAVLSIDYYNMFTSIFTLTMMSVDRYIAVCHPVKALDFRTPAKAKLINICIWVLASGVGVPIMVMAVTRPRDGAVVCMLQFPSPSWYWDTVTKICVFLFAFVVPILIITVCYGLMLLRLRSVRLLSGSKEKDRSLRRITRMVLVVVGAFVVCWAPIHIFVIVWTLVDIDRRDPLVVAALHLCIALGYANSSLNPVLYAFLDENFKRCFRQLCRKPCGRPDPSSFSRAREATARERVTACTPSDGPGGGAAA
MOR-DOR ag = agonists of OPRM1-OPRD1 heterodimerization, primary screen, cell-based, luminescence; activation, % at 9.3 µM; AID 504326, 2011; cells; 340,000 compounds, 0.3% hits; in the data active = activation above about 18%
HTR5A inv ctr = HTR5A inverse agonists in luminescence cell assay, primary screen, counter-screen for OPRM1-OPRD1 heterodimer inverse agonist project, full-deck HTS | AID 504634, 2011 | 5-hydroxytryptamine receptor 5A (Homo sapiens), P47898 | inhibition, % at 9.3 µM | 340,000 compounds, 0.083% hits | HTR5A cell line, inverse agonism; in the data active = inhibition mostly above about 23%, no sharp cut-off; inactive = mostly below about 18%
HTR5A ag = HTR5A agonists in luminescence cell assay, primary screen, counter-screen for OPRM1-OPRD1 heterodimer agonist project, full-deck HTS | cell-based | AID 504692, 2011 | 340,000 compounds, 0.61% hits | activation, % at 9.3 µM; in the data active = activation mostly above about 9.5%, no sharp cut-off; inactive = mostly below about 7.6%
MOR-DOR inv ag-2 = inverse agonists of MOR-DOR heterodimerization, counter-screen for HTR5A inverse agonist project, cell-based, luminescence | shares compounds with HTR5A inv ctr | 190 tested, under 10 active | U2OS counter-screen cells, complementation luminescence | AID 504912, 2011 | inhibition, % at 9.3 µM
HTR5A inv conf = HTR5A inverse agonists, retest of hits, confirmation, cell-based, luminescence; inhibition, % at 9.3 µM; shares compounds with HTR5A inv ctr; AID 504916, 2011; HTR5A-expressing cells, inverse agonism; 190 tested, under 10 active
A number is an active result; i = inactive; nt = not tested or not shown. Unless noted, the rule behind the calls is not given here.

SMILES	MOR-DOR inv ag-1	MOR-DOR ag	HTR5A inv ctr	HTR5A ag	MOR-DOR inv ag-2	HTR5A inv conf
S=c1[nH]cc(-c2ccc(Cl)cc2)n1Cc1ccccc1	i	i	30.8	i	i	i
CCN1CCN(C2=C(NS(=O)(=O)c3ccc(NC(C)=O)cc3)C(=O)c3ccccc3C2=O)CC1	i	i	i	i	nt	nt
CCN(CC)C(=O)[C@H]1C[C@H](CC(=O)NCC23CC4CC(CC(C4)C2)C3)C(=O)N2CCc3c([nH]c4ccc(Cl)cc34)[C@]12C	i	i	i	i	nt	nt
COc1ccc(N(CC(=O)NCCSc2ccccn2)S(=O)(=O)c2ccccc2)cc1Cl	i	i	i	i	nt	nt
COc1cc(C(CCN2CCOCC2)c2c(OC)cc(OC)c3c(-c4ccccc4)cc(=O)oc23)cc(OC)c1OC (stereo not given)	i	i	17	i	i	i
CC(C)(C)C(=O)NC(=S)NNC(=O)C(c1ccccc1)c1ccccc1	i	i	44.6	i	i	i
COc1ccccc1C(CNc1ccc(S(=O)(=O)N2CCCC2)cc1[N+](=O)[O-])N(C)C (stereo not given)	i	i	i	i	nt	nt
CN(C)/N=C/c1cc([N+](=O)[O-])ccc1O	i	i	28	i	i	i
CC(=O)c1ccc(OCc2ccccc2)c(C)c1O	i	i	28.0	i	i	i
COc1cccc(CNC(=O)Cc2ccc(S(=O)(=O)N3CCOCC3)s2)c1	i	i	38.3	i	49.4	i
CSc1ccc(/C=N/n2c(Cc3ccc(Br)cc3)n[nH]c2=S)cc1	i	i	32.4	i	i	i
O=C(Oc1ccc(C(=S)N2CCOCC2)cc1)c1ccc([N+](=O)[O-])cc1[N+](=O)[O-]	i	i	i	i	nt	nt
CC(C)C[C@@H](CO)N1CCN(Cc2cccnc2)CCC1=O	i	i	28	i	i	i
CCOc1cccc(/C=C/c2ccc3cccc(O)c3n2)c1O	i	i	i	i	nt	nt
COCCN(C(=O)COC(=O)c1cc(C)oc1C)c1c(N)n(Cc2ccccc2)c(=O)[nH]c1=O	i	i	65	i	i	i
CSc1nc(NNC=O)cc(Oc2ccc(NC(C)=O)cc2)n1	i	i	i	i	nt	nt
OCC[C@@H]1C[C@H](O)[C@@H](O)[C@@]2(OCCCc3ccccc32)O1	i	i	43.9	i	i	i
CCOC(=O)C1CCCN(CCc2ccccc2)C1 (stereo not given)	i	i	i	i	nt	nt
CCOc1cccc(/C=C/c2ccc3cccc(O)c3n2)c1OC	i	i	53	i	i	i
O=C(COC(=O)Cc1ccc(F)cc1)NCc1ccco1	i	i	34	i	i	i
O=[N+]([O-])c1cccc(C=NNc2ccc3ccccc3n2)c1O	i	i	35.3	i	i	46.8
O=C(Nc1ccc(S(=O)(=O)N2CCCC2)cc1)c1ccc([N+](=O)[O-])cc1	i	i	i	i	nt	nt
CC(C)Cn1c(-c2ccc(Br)cc2)c[nH]c1=S	i	i	81	i	i	i
COc1cccc(CNCCc2c[nH]c3ccccc23)c1OCc1ccc(F)cc1	i	i	i	i	nt	nt
COc1ccc(C(C(=O)NCC2CCCO2)N(C(=O)CNC(=O)c2ccco2)c2cc(C)ccc2C)cc1OC (stereo not given)	i	i	i	i	nt	nt
SMILES	MOR-DOR inv ag-1	MOR-DOR ag	HTR5A inv ctr	HTR5A ag	MOR-DOR inv ag-2	HTR5A inv conf
CCn1c(=O)c([N+](=O)[O-])c(NCCN(C)C)c2ccccc21	i	i	i	i	nt	nt
O=C1C=CC(=C(c2ccc(O)cc2)c2ccc(O)cc2)C=C1	i	i	42	i	i	i
C/C(=N\Nc1cc(-c2ccccc2)nc(-c2ccccc2)n1)c1ccc(O)c(C)c1	i	i	49	i	i	i
Cc1noc(C)c1COc1ccc(C(=O)OCC(=O)N2CC3(C)CC2CC(C)(C)C3)cc1 (stereo not given)	i	i	i	i	nt	nt
C=CC[C@H](CC(=O)NCCO)C(=O)N[C@@H](COC(=O)[C@@H](CC=C)CC(=O)OC(C)(C)C)Cc1c[nH]c2ccccc12	i	i	i	i	nt	nt
CCCC(=O)C1=C(O)C(C(=O)OC)C(C)(C)CC1=Nc1ccccc1 (stereo not given)	i	i	i	i	nt	nt
FC(F)Oc1ccccc1NC(=S)NCCc1ccccc1	i	i	45.2	i	i	i
Oc1cccc2ccc(/C=C/c3ccccc3Cl)nc12	i	i	62	i	i	47
COC(=O)c1cc(OC)c(OC)cc1NC(=O)c1ccco1	i	i	i	i	nt	nt
CC(C)C(=O)NCCc1nc(-c2ccccc2Cl)no1	i	i	37.5	i	i	i
Cc1nn(-c2ccccc2)c(N)c1N=Nc1ccccc1	i	i	i	i	nt	nt
CCOC(=O)c1c(N)n(C2CC(C)(C)NC(C)(C)C2)c2nc3ccccc3nc12	i	i	37	i	i	i
Cc1cc(C)n2nc(C(=O)OCC(=O)Nc3ccc(C)c(S(=O)(=O)N4CCOCC4)c3)nc2n1	i	i	28	i	i	i
CC(=O)NC(Cc1ccc(F)cc1)C(=O)NC1CCN(C(=O)Nc2ccccc2C)CC1 (stereo not given)	i	i	i	i	nt	nt
CN(Nc1cccc(Cl)c1)c1cccc(Cl)c1	i	i	i	i	nt	nt
CCOc1ccc(S(=O)(=O)n2ccc(C)n2)cc1	i	i	25.8	i	i	i
Cn1c(O)c(C2=c3ccccc3=NC2=O)[nH]c1=S	i	i	i	i	nt	nt
Cc1cc(N(CCO)CCO)ccc1N=Nc1cc(F)ccc1F	i	i	27	i	i	i
O=C(C[n+]1ccccc1)N/N=C/c1cc(Br)cc(Br)c1O	i	i	41	i	i	i
Cn1c(NNC(=O)c2ccccc2F)cc(=O)n(C)c1=O	i	i	i	i	nt	nt
Cc1noc(N)c1C1(O)C(=O)Nc2c(Cl)cc(Cl)cc21 (stereo not given)	i	i	i	i	nt	nt
Cc1ccc(C(=O)Nc2cccc(NC(=O)c3ccc(C)o3)n2)o1	i	i	i	i	nt	nt
CCCCNC(=O)Cc1c(OC)ccc2cc(Br)ccc12	i	i	i	i	nt	nt
CC[C@]12c3[nH]c4ccc(Cl)cc4c3CCN1C(=O)[C@@H](CC(=O)NC/C=C(\C)CCC=C(C)C)C[C@@H]2C(=O)N1CCN(C(=O)C2CC2)CC1	i	i	i	i	nt	nt
N#CCSc1nnc(-c2ccc3c(c2)OCO3)o1	i	i	24.8	i	i	i
COc1ccc(OCC(=O)NNC(=O)c2cc3ccccc3o2)cc1	i	i	39	i	i	i
CCN(CC)C(=O)CSc1nc2ccccc2c(=O)n1OC(C)C	i	i	38	i	i	i
CSc1ccc(NC(=O)NCc2ccccc2)cc1	i	i	31	i	i	i

Bioassay records deposited in PubChem by The Scripps Research Institute Molecular Screening Center.
